The panel holds about 83,000 compounds, 20% with a hit somewhere; the sample as a whole holds those more often.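 Testing used 96-well plates and a 48-hour single-concentration exposure. Example: -40 means 40% of the starting cells died.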 Values without a mark were called inactive. The source made the active and inactive calls. Rule for the calls: active = growth percent below 10; inactive = the rest.
Columns and labels:
Test in all cases: NCI-60 one-dose screen, 48 h (100 = growth as untreated, 0 = no growth, -100 = all killed)
Conditions in all cases: 10 µM unless noted
SR leukemia = system: SR leukemia
RPMI-8226 leukemia = system: RPMI-8226 leukemia
OVCAR-8 ovarian = system: OVCAR-8 ovarian
OVCAR-4 ovarian = system: OVCAR-4 ovarian
IGROV1 ovarian = system: IGROV1 ovarian
OVCAR-3 ovarian = system: OVCAR-3 ovarian
HS 578T breast = system: HS 578T breast
NCI/ADR-RES ovarian = system: NCI/ADR-RES ovarian
OVCAR-5 ovarian = system: OVCAR-5 ovarian
SK-OV-3 ovarian = system: SK-OV-3 ovarian

SMILES	growth (SR leukemia)	growth (RPMI-8226 leukemia)	growth (OVCAR-8 ovarian)	growth (OVCAR-4 ovarian)	growth (IGROV1 ovarian)	growth (OVCAR-3 ovarian)	growth (HS 578T breast)	growth (NCI/ADR-RES ovarian)	growth (OVCAR-5 ovarian)	growth (SK-OV-3 ovarian)
COc1cc2ccccc2cc1C(=O)NC(=S)Nc1ccc(-c2nc3ccccc3[nH]2)cc1	28.3%	71.5%	93.1%	-35.9% (active)	83.2%	55%	30.7%	59.4%		
CNC=O	92.4%	103%		115%	95%	109%	2.14% (active)	59.5%	87.7%	105%
CC1(C)N=C(N)N=C(N)N1c1ccc(Cl)c(Cl)c1	39.5%	48.2%	28.7%	54.5%	41.2%	53%				39.5%
COc1cc2c(cc1OC)-c1ccc3cc4c(cc3c1N(CCCn1ccnc1)C2)OCO4	7.86% (active)	0.821% (active)	44.7%	67.9%	38.3%	33.5%	91.5%	94.4%		20.7%
COc1ccc(/C=C2\C=C(c3ccccc3)N(CCc3ccccc3)C2=O)cc1OC	-1.98% (active)	70.6%	25.9%	-5.49% (active)	49%	28%	13.1%	31.6%		-30.3% (active)
Cc1ccccc1NC(=O)CN(C)C	104%	111%	108%	118%	96%		113%	101%		101%
CCOC(=O)c1c2c(c(C)n1C)-c1nn(Cc3ccc(OC)cc3)cc1CC2	71.2%	77.8%	100%	71.2%	111%	108%				109%
COc1ccc(-c2nc3ncccn3c2/C=C/C(=O)c2cc(OC)c(OC)c(OC)c2)cc1	-2.39% (active)	-32.2% (active)	9.62% (active)	7.94% (active)		-24.4% (active)				-13.5% (active)
COc1ccc(-n2nnc(C(=O)NCCc3c[nH]c4ccc(F)cc34)c2C)cc1	82.1%	93.3%	98.6%	107%	107%	103%	96.5%	106%		89.8%
CC(/C=N/NC(=O)c1cc(-c2ccco2)[nH]n1)=C\c1ccccc1	88.7%	84.7%		99.6%	107%	107%	30.3%	97.8%	96.9%	97.4%
CC(=O)Nc1nccs1	111%	102%	103%	117%	94.7%	99.6%	91.7%	94.3%		98.8%
CNC(=O)c1cc(Oc2ccc3nc(NC(=O)Nc4cc(C(F)(F)F)cc(C(F)(F)F)c4)sc3c2)ccn1	-27.6% (active)	-14.1% (active)	-68.2% (active)	-77.2% (active)	-48.5% (active)	-76.5% (active)	-20.4% (active)	-38.2% (active)		-58% (active)
O=C(Nc1ccccc1Cl)OCCN1CCOCC1	103%	101%	107%	110%	107%	105%	120%	104%		112%
COc1cc(/C=C/C(=O)c2cccc(-n3cc(-c4ccccc4)[nH]c3=O)c2)cc(OC)c1OC	-15.9% (active)	-39.4% (active)	12.5%	-7.54% (active)	-23.8% (active)	6.35% (active)				4.74% (active)
COc1cc(C2C=C(c3cccc(NC(C)=O)c3)Nc3ncnn32)cc(OC)c1OC (centres undefined)	-5.94% (active)	19%	24.3%	59.8%	30.4%	-40.5% (active)	19%	76.1%		35.5%
Nc1nc(I)c2ncn(C3OC(CO)C(O)C3O)c2n1 (centres undefined)	107%	157%	112%	129%	121%		136%	105%		100%

SMILES	growth (SR leukemia)	growth (RPMI-8226 leukemia)	growth (OVCAR-8 ovarian)	growth (OVCAR-4 ovarian)	growth (IGROV1 ovarian)	growth (OVCAR-3 ovarian)	growth (HS 578T breast)	growth (NCI/ADR-RES ovarian)	growth (OVCAR-5 ovarian)	growth (SK-OV-3 ovarian)
CN(C)CCOC(=O)Nc1ccc(Cl)cc1	101%	94.3%	97.5%	117%	103%	106%	94.7%	104%		96.9%
COc1cc(-c2ncn(/C=C\c3nnco3)n2)cc(C(F)(F)F)c1	6.43% (active)	76.4%	19.8%	15.4%	22.3%	-20.8% (active)	19.3%	27.1%		38.9%
N#Cc1c(NC(=O)c2ccc(Br)cc2)sc2c1CCCC2	50.2%	33.3%	64.6%	69.6%	53.7%	16.8%	39.1%	16.6%		
O=C1CSC(c2ccccc2O)N1c1nnc(Cn2cnnc2)o1 (centres undefined)	72.4%	71.1%		86.4%	73.9%	91.2%	88.1%	68.9%	78.1%	88.3%
COc1cc(/C=C/C(=O)c2cccc(-n3cc(-c4ccc(Cl)cc4)[nH]c3=O)c2)cc(OC)c1OC	-15.8% (active)	-27.1% (active)	29.3%	76.9%	13.1%	15.8%				84.8%
COc1cc(C(=O)/C=C/c2c(C(F)(F)F)nc3ccccn23)cc(OC)c1OC	-9.2% (active)	-14.6% (active)	3.68% (active)	8.45% (active)	9.02% (active)	-57.3% (active)				-1.92% (active)
Cc1c(Cl)cccc1NS(=O)(=O)c1ccccc1	113%	123%	112%	73.3%	114%	100%	102%	104%		105%
CCn1c(Sc2nnc(Nc3ccccc3)s2)nc2c1c(=O)n(C)c(=O)n2C	103%	122%	103%	96.5%	91.4%	110%	99.3%	89.6%		
Cc1c2c(cn1Cc1ccccc1)CCc1cn(C)nc1-2	53.2%	40.9%	86.5%	55.4%	102%	107%				108%
Cc1ccc(C)c2c1C(=O)OC2=O	10.4%	109%	106%	109%	92%	115%	114%	98.1%		95.2%
COc1ccc(-c2cn(-c3cccc(C(=O)/C=C/c4cc(OC)c(OC)c(OC)c4)c3)c(=O)[nH]2)cc1	-12.5% (active)	-45.8% (active)	12.4%	25%	8.71% (active)	-13.6% (active)				31.6%
CC1(C)CC(=O)c2c(ccc(C(=O)C[C@H](N)CO)c2N)O1	16.7%	13%	32.4%	69.8%	34.7%	7.02% (active)	82.4%	70.5%		
CN(C)c1ccc(C#Cc2c(F)cccc2Cl)cc1	94.3%	91.3%	93.2%	72%	47.2%	90.6%	94.5%	85.3%		79%
COc1cc2c(O)n(CCCn3ccnc3)c3c4cnc5cccc(c(=O)c3c2cc1OC)c54	25%	19.4%	35.3%	50.9%	46.2%	44.7%	73.8%	98.3%		
Nc1ccc2c(S(=O)(=O)O)ccc(S(=O)(=O)O)c2c1	83.4%	95.7%	91.6%	99.9%	82.5%	117%				95.6%
Cc1c2c(cn1Cc1ccccc1)CCc1cn[nH]c1-2	51.6%	70.8%	94.6%	81.3%		100%				114%
